The campaign covered roughly 5,500 compounds. About 2,000 (36%) were called active. About 18% were inconclusive and are not listed. Some of the results follow. Values without a mark were called inactive. Rule as the data show it: active = normalized growth mostly below about 0.91 (no sharp cut-off); inconclusive = no clear call, values can overlap the other calls; inactive = mostly above about 0.92.
Assay: chemical genetic growth profiling, strain panel (AID 1159580);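 also: tested at 20 µM; growth read once vehicle control cultures reached saturation at 30 °C; 1 = growth at the plate median or of vehicle wells; lower values mean less growth of the strain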
Conditions: S. cerevisiae deletion strains, growth OD

## Cc1ccc(-n2cccc2)c(NS(=O)(=O)c2ccc(-c3ccno3)s2)c1
Locus YAR019C, strain CDC15, hits give low values
  normalized growth: 0.94
Locus YBL105C, strain PKC1, hits give low values
  normalized growth: 0.947
Locus YBR135W, strain CKS1, hits give low values
  normalized growth: 0.944
Locus YBR136W, strain MEC1, hits give low values
  normalized growth: 0.953
Locus YBR160W, strain CDC28, hits give low values
  normalized growth: 0.938
Locus YDL017W, strain CDC7, hits give low values
  normalized growth: 0.957
Locus YDL028C, strain MPS1, hits give low values
  normalized growth: 0.933
Locus YDL101C, strain DUN1, hits give low values
  normalized growth: 0.958
Locus YDL108W, strain KIN28, hits give low values
  normalized growth: 0.937
Locus YDL132W, strain cdc53, hits give low values
  normalized growth: 0.943
Locus YDL214C, strain PRR2, hits give low values
  normalized growth: 0.899
Locus YDR052C, strain DBF4, hits give low values
  normalized growth: 0.962
Locus YDR054C, strain cdc34, hits give low values
  normalized growth: 0.941
Locus YDR226W, strain ADK1, hits give low values
  normalized growth: 0.929
Locus YDR477W, strain SNF1, hits give low values
  normalized growth: 0.894
Locus YER123W, strain YCK3, hits give low values
  normalized growth: 0.868
Locus YER133W, strain GLC7, hits give low values
  normalized growth: 0.902
Locus YFL009W, strain cdc4, hits give low values
  normalized growth: 0.93
Locus YFL029C, strain CAK1, hits give low values
  normalized growth: 0.936
Locus YFR003C, strain YPI1, hits give low values
  normalized growth: 0.957
Locus YFR019W, strain FAB1, hits give low values
  normalized growth: 0.976
Locus YFR028C, strain CDC14, hits give low values
  normalized growth: 0.94
Locus YGR040W, strain KSS1, hits give low values
  normalized growth: 0.914
Locus YGR052W, strain FMP48, hits give low values
  normalized growth: 0.898
Locus YGR092W, strain DBF2, hits give low values
  normalized growth: 0.76
Locus YHR030C, strain SLT2, hits give low values
  normalized growth: 0.667 (active)
Locus YHR079C, strain IRE1, hits give low values
  normalized growth: 0.847
Locus YHR082C, strain KSP1, hits give low values
  normalized growth: 0.888
Locus YHR205W, strain SCH9, hits give low values
  normalized growth: 0.862
Locus YIL147C, strain SLN1, hits give low values
  normalized growth: 0.941
Locus YJL095W, strain BCK1, hits give low values
  normalized growth: 0.816
Locus YJL128C, strain PBS2, hits give low values
  normalized growth: 0.891
Locus YJL157C, strain FAR1, hits give low values
  normalized growth: 0.921
Locus YJR016C, strain ILV3, hits give low values
  normalized growth: 0.941
Locus YJR066W, strain TOR1 (second series), hits give low values
  normalized growth: 0.889
Locus YJR066W, strain TOR1, hits give low values
  normalized growth: 0.816
Locus YKL048C, strain ELM1, hits give low values
  normalized growth: 0.924
Locus YKL067W, strain YNK1, hits give low values
  normalized growth: 0.885
Locus YKL101W, strain HSL1, hits give low values
  normalized growth: 0.894
Locus YKL193C, strain SDS22, hits give low values
  normalized growth: 0.941
Locus YKL203C, strain TOR2, hits give low values
  normalized growth: 0.979
Locus YLR113W, strain HOG1, hits give low values
  normalized growth: 0.774 (active)
Locus YLR133W, strain CKI1, hits give low values
  normalized growth: 0.923
Locus YLR403W, strain SFP1, hits give low values
  normalized growth: 0.915
Locus YML070W, strain DAK1, hits give low values
  normalized growth: 0.905
Locus YMR001C, strain CDC5, hits give low values
  normalized growth: 0.947
Locus YMR205C, strain PFK2 (second series), hits give low values
  normalized growth: 0.918
Locus YMR277W, strain FCP1, hits give low values
  normalized growth: 0.93
Locus YNL006W, strain LST8, hits give low values
  normalized growth: 0.965
Locus YNL020C, strain ARK1, hits give low values
  normalized growth: 0.939
Locus YNL161W, strain CBK1, hits give low values
  normalized growth: 0.953
Locus YNL183C, strain NPR1, hits give low values
  normalized growth: 0.9
Locus YNL207W, strain RIO2, hits give low values
  normalized growth: 0.939
Locus YNL222W, strain SSU72, hits give low values
  normalized growth: 0.943
Locus YNL307C, strain MCK1 (second series), hits give low values
  normalized growth: 0.9
Locus YOL078W, strain AVO1, hits give low values
  normalized growth: 0.941
Locus YOL136C, strain PFK27, hits give low values
  normalized growth: 0.906
Locus YOR061W, strain CKA2, hits give low values
  normalized growth: 0.906
Locus YOR119C, strain RIO1, hits give low values
  normalized growth: 0.923
Locus YOR231W, strain MKK1, hits give low values
  normalized growth: 0.833
Locus YOR329C, strain SCD5, hits give low values
  normalized growth: 0.952
Locus YPL031C, strain PHO85, hits give low values
  normalized growth: 0.896
Locus YPL153C, strain RAD53, hits give low values
  normalized growth: 0.872
Locus YPL204W, strain HRR25, hits give low values
  normalized growth: 0.883
Locus YPL209C, strain IPL1, hits give low values
  normalized growth: 0.953
Locus YPL256C, strain CLN2, hits give low values
  normalized growth: 0.791 (active)
Locus YPR025C, strain CCL1, hits give low values
  normalized growth: 0.95
Locus YPR106W, strain ISR1, hits give low values
  normalized growth: 0.932
Locus YPR111W, strain DBF20, hits give low values
  normalized growth: 0.926
Strain NNK1, hits give low values
  normalized growth: 0.938
Strain TSCII, hits give low values
  normalized growth: 0.942
